# Assay results as given in PubChem BioAssay AID1012 (Sanford-Burnham Center for Chemical Genomics, 2008).
# Out of some 200,000 compounds screened, about 520 (0.26%) were called active. The list comes from a sample in which actives are over-represented; it also holds similar structures and randomly drawn compounds. Values without a mark were called inactive.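 Rule for the calls: active = tissue-nonspecific alkaline phosphatase inhibition above about 50% at 20 µM in the single-dose screen (limit read from the data); inactive = the rest.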
# Target: Alkaline phosphatase, tissue-nonspecific isozyme (Homo sapiens) (UniProt P05186)
# Test: human TNAP enzyme inhibitors, primary screen, biochemical, luminescent, no phosphate acceptor, uHTS (AID 1012);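 note: 0% = DMSO negative control and 100% = EDTA positive control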
# Conditions: purified TNAP, CDP-star luminescence, 30 min; at 20 µM; active compounds read high
# Alkaline phosphatase, tissue-nonspecific isozyme (Homo sapiens), sequence (P05186 whole entry, looked up): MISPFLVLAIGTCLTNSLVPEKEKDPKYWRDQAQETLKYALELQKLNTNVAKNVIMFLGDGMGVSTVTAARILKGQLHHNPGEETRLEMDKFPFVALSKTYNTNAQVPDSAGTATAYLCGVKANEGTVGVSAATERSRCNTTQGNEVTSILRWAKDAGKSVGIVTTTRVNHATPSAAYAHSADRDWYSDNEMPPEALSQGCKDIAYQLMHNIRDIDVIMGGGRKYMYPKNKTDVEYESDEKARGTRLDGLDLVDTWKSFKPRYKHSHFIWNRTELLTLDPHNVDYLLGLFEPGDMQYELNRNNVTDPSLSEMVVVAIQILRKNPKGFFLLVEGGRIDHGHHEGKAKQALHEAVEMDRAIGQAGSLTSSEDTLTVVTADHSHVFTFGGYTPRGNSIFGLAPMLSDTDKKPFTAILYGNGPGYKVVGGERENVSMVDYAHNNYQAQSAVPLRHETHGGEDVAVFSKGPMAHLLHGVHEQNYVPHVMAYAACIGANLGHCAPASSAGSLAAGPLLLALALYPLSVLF
row,SMILES,inhibition
1,CC(C)Oc1ccc(CC(=O)NNC(=S)Nc2ccc(Br)cc2)cc1,-117%
2,Cc1n[nH]c(C)c1S(=O)(=O)N1CCCC(C(=O)NCC2COc3ccccc3O2)C1 (stereo not drawn),51.6% (active)
3,CCOc1ccc(C(=O)NC2CCN(CC(=O)NCc3cccs3)CC2)cc1,-4.7%
4,COC(=O)C1=CN(Cc2ccc(OC)c(OC)c2)C=C(C(=O)OC)C1c1cccs1,-7.4%
5,CN(C)CCCN1C(=O)CSC1c1ccc([N+](=O)[O-])cc1 (stereo not drawn),-4.5%
6,COC(=O)/C(=C1\Oc2ccc(C(C)(C)C)cc2S1)C(F)(F)F,0.6%
7,COc1ccc(NS(=O)(=O)c2cc(NC(=O)/C=C/c3cc(OC)c(OC)c(OC)c3)ccc2N2CCCCC2)cc1,-3.9%
8,CCOc1ccccc1N1CCN(C(=O)COc2ccc3c(C)cc(=O)oc3c2)CC1,-11%
9,Cc1c(CCO)sc[n+]1CC(=O)OC12CC3CC(CC(C3)C1)C2,55.5% (active)
10,COc1ccc(Cl)cc1NC(=O)[C@@H]1CCCN1C(=O)c1cccs1,-0.4%
11,O=C(Nc1ccccc1C(=O)N1CCOCC1)c1ccc(CSc2ccccc2)cc1,-8.4%
12,COc1ccc(C2=NN(c3ccccc3)C(c3cccs3)C2)cc1 (stereo not drawn),-20.3%
13,CC(NC(=O)C(=O)NN=C1CCC(C(C)(C)C)CC1)c1ccccc1 (stereo not drawn),-15%
14,Cc1ccccc1CC1(CO)CCCN(C(=O)c2cc(-c3ccccc3)no2)C1 (stereo not drawn),-4.5%
15,CNc1ccc(SC#N)cc1,-10.5%
16,CCn1c(SCc2ccccc2)nc2c(c1=O)SCC2,-14%
17,CN(C)C(CNC(=O)c1ccc(S(=O)(=O)NCc2ccco2)cc1)c1ccccc1 (stereo not drawn),7.7%
18,COc1ccc(-c2[nH]ncc2CN(C)Cc2cc(C)[nH]n2)c(F)c1,46.2%
19,COc1ccc(-c2cc(C3CCN(c4ncccc4[N+](=O)[O-])CC3)[nH]n2)cc1,59.7% (active)
20,CCOCCCN(C(=O)Cn1nnc(-c2ccc(OC)c(OC)c2)n1)C(CC)C(=O)NC1CCCC1 (stereo not drawn),-11.1%
21,CCN(c1ccccc1)S(=O)(=O)c1ccc2[nH]c(=O)[nH]c2c1,64.9% (active)
22,CC12CCC(C(=O)N(NC(=O)c3ccccc3O)C1=O)C2(C)C (stereo not drawn),3.9%
23,COc1nc(N(C)C)nc(N2CC(=O)N(CCNS(=O)(=O)c3ccc(C)cc3)C2=N)n1,-3.4%
24,CCCCNC(=O)N1CCN(S(C)(=O)=O)CC1,-6.4%

row,SMILES,inhibition
1,Cc1ccccc1NC(=O)c1nn(-c2ccc(F)c(F)c2)ccc1=O,-8.3%
2,CCCCOc1ccc(N(CC(=O)NC(C)C)C(=O)CCC(=O)Nc2ccccn2)cc1,-3.6%
3,O=S(=O)(NCCc1ccncc1)c1ccccc1,-12%
4,CCN(c1ccccc1)S(=O)(=O)c1ccc(N)cc1,-17.8%
5,O=C(Nc1nnc(Cc2ccccc2)s1)c1cnccn1,-2.7%
6,Cc1ccc(C(=O)OC2CCCN(C)C2)cc1 (stereo not drawn),-10.2%
7,CC(C)(C)OC(=O)N1CCC(NC(=O)c2[nH]cnc2C(=O)N[C@@H](Cc2ccccc2)C(=O)OCc2ccccc2)CC1,-3.5%
8,Cc1ccnc(NC(=O)c2ccc(Cl)c([N+](=O)[O-])c2)c1,-11.1%
9,CCn1c(SCC(=O)Nc2nccs2)nnc1-c1ccco1,37.9%
10,Cn1cccc1/C=C1\SC(=O)N(CC(=O)Nc2ccc(F)cc2)C1=O,-0.3%
11,S=c1[nH]nc2c3c4c(sc3ncn12)CCCC4,58% (active)
12,CS(=O)(=O)n1nc(-c2ccccc2)nc1NCc1ccco1,-1.5%
13,CC1CCC(NC(=O)C2c3ccccc3C(=O)N2Cc2ccc3c(c2)OCO3)CC1 (stereo not drawn),-16.3%
14,S=c1[nH]nc(-c2ccco2)n1/N=C/c1ccc(Br)s1,58.4% (active)
15,CCN(CCn1cccn1)Cc1cn[nH]c1-c1ccc(OC)cc1F,58.9% (active)
16,CC(O)CNCCOc1cccc(Oc2ccccc2)c1 (stereo not drawn),-10.9%
17,COc1ccc(/C=N/NC(=O)c2ccncc2)cc1CN1CCCc2ccccc21,-28.5%
18,CC(C)OC(=O)Cn1nc(C(F)(F)F)c2c1CCCC2,0.5%
19,CCCC(=O)Nc1nnc(-c2ccccc2)o1,-7.1%
20,Cc1ccc(NC(=O)COC(=O)CCc2nc3ccccc3n2-c2ccccc2)c(C)c1,-12.9%
21,CCN(CCn1cccn1)Cc1nc(-c2ccc(C(=O)OC)cc2)no1,2.4%
22,COc1ccccc1C1=Nc2cccc3cccc(c23)N1,-4.6%
23,COCCCN(C(=S)Nc1c(C)cc(C)cc1C)C(C)c1ccncc1 (stereo not drawn),-17.6%
24,Cc1c(CCOC(=O)CC23CC4CC(CC(C)(C4)C2)C3)sc[n+]1Cc1ccc([N+](=O)[O-])cc1,-6.1%

row,SMILES,inhibition
1,COc1ccc(-c2[nH]ncc2CN(Cc2nccn2C)C(C)C)cc1F,-9.7%
2,COc1ccc(S(=O)(=O)NCC2CCCN(C(=O)c3occc3C)C2)cc1 (stereo not drawn),-4.9%
3,CC(C)C1N=C2c3ccccc3N=C(SCC(=O)c3ccc(O)c(O)c3)N2C1=O (stereo not drawn),93.7% (active)
4,CCOc1ccc(/C=N/NC(=O)C(C)Sc2ccccn2)cc1OCC (stereo not drawn),-5.3%
5,CC(=O)Nc1ccc(C(=O)CSc2nc3ccc(C)cc3[nH]2)cc1,-33.5%
6,COc1cc2c3c(c1)/C(=C1/SC(=S)NC1=O)C(=O)N3C(C)(C)C=C2C,21.4%
7,CC1Cc2ccccc2N1C(=O)CSc1nnc(-c2ccc(S(=O)(=O)N3CCCC3)cc2)n1C (stereo not drawn),-5.8%
8,Clc1ccc(-c2ncc3ccccn23)c(Cl)c1,-7.2%
9,O=C(Cc1c[nH]c2ccccc12)N/N=C/c1cccc(F)c1,-1%
10,CC(C)(C)C1CCC(=NNC(=O)c2cc(-c3ccccc3)n[nH]2)CC1 (stereo not drawn),62.6% (active)
11,CC(C)c1ccc(Nc2nnc(SCC(=O)c3nnc(-c4ccccc4)o3)s2)cc1,-1.3%
12,CN(Cc1cc2cc(F)ccc2[nH]1)Cc1nc(-c2cnccn2)no1,-8.7%
13,O=C(C(=O)N1CCc2ccccc2C1)c1c[nH]c2ccccc12,61% (active)
14,O=C(NCc1ccc(F)cc1)C(c1ccccc1)N(C(=O)c1csnn1)C1CC1 (stereo not drawn),-11.9%
15,COc1ccccc1-c1nc(SC)n[nH]1,63.7% (active)
16,O=C(COC(=O)c1cnccn1)Nc1cccc2ccccc12,-10%
17,CCOC(=O)C1(CCOC)CCN(Cc2ccc(C(=O)OC)cc2)CC1,-7%
18,CCN1CCN(C(=O)c2ccc(CN(c3ccc(C)c(C)c3)S(C)(=O)=O)cc2)CC1,-5.1%
19,Cc1ccnc2nc(C(=O)Nc3nnc(-c4ccccc4)o3)nn12,52.3% (active)
20,COc1ccc(NC(=O)COC(=O)c2ccncc2)c(OC)c1,-9.8%
21,O=C(CN1CCSCC1)N/N=C/c1ccc(Cl)cc1,-4.4%
22,COCCn1c(N)c(N(Cc2ccccc2)C(=O)C2CCCCC2)c(=O)[nH]c1=O,-0.9%
23,CC(=O)NCC(=O)N1CCCC(C(=O)c2ccc3c4c(cccc24)CC3)C1 (stereo not drawn),-8.9%
24,COCCNC(=O)c1ccccc1NS(=O)(=O)c1ccc(C)c([N+](=O)[O-])c1,-7.3%

row,SMILES,inhibition
1,CCOC(=O)C1=C(C)Nc2nc3ccccc3n2C1c1cccs1 (stereo not drawn),57.2% (active)
2,O=Cc1ccc(Oc2cccc(C(F)(F)F)c2)nc1,-8.3%
3,CC(C)NC(=O)NCCCCCCS(C)=O (stereo not drawn),-6.1%
4,C/C(CC(=O)Nc1ccc(Cl)cc1)=N\NC(=O)C(=O)NCCO,-12.4%
5,COc1ccc(N2C(=O)CC(Sc3n[nH]c(-c4ccc(C)cc4)n3)C2=O)cc1 (stereo not drawn),43.8%
6,COc1ccc(N2C(=O)C(O)C2c2ccc(C)cc2)cc1 (stereo not drawn),-8.2%
7,Cc1cc(C(=O)COc2ccccc2[N+](=O)[O-])c(C)n1-c1cccc(S(=O)(=O)N2CCOCC2)c1,-9.7%
8,O=C1COc2ccc(C(=O)COC(=O)C3CC(O)CN3S(=O)(=O)c3ccc(Cl)cc3)cc2N1 (stereo not drawn),-11.9%
9,N=c1c2c3c(sc2ncn1N)CCCC3,-4.9%
10,O=C(NC(=S)Nc1ccc(S(=O)(=O)Nc2ncccn2)cc1)c1cccc(Br)c1,5.9%
11,O=C(NCc1ccccc1)C1CCCN(S(=O)(=O)c2cccs2)C1 (stereo not drawn),-5.5%
12,CCn1c(CNS(=O)(=O)c2ccc(Cl)cc2)n[nH]c1=S,24.7%
13,O=C(OCc1nc2ccccc2[nH]1)C1CCCCC1,-36%
14,CC1CN(/C=C/C(=O)C(F)(F)F)CC(C)O1 (stereo not drawn),-8.2%
15,CCOC(=O)c1c(NC(=O)C2CCN(S(=O)(=O)c3ccc(Cl)cc3)CC2)sc2c1CCCC2,-6%
16,Cc1ccccc1OCCOc1ccc([N+](=O)[O-])cc1/C=N/n1cnnc1,-2.8%
17,COc1ccc(-c2[nH]ncc2CN(C)Cc2c(C)n[nH]c2C)c(OC)c1,-8.9%
18,Nc1ncnc(Nc2cccc(Cl)c2Cl)n1,-2.3%
19,O=C(CSc1nnc(-c2ccncc2)n1-c1ccc(Cl)cc1)Nc1ccc(C(=O)O)cc1,0.2%
20,COc1cc2[nH]c(=O)n(Cc3ccc(C(=O)NC4CCN(Cc5ccccc5)CC4)cc3)c(=O)c2cc1OC,1.5%
21,Cc1cc(NC(=O)CN2C(=O)NC(C)(CCc3ccccc3)C2=O)no1 (stereo not drawn),-3%
